DRD3 antagonist: antagonists of human D3 dopamine receptor | P35462 | D3R cells, DiscoveRx beta-arrestin luminescence, antagonist mode; active compounds read low | max response, negative = inhibition, % | 2.5% of 360,000 active | AID 652054; in the data active means max response below about -50%; inconclusive means no clear call, values can overlap the other calls; further: on the % scale 0 is the no-effect control and ±100 the full control effect
Target sequence (P35462 whole entry, looked up): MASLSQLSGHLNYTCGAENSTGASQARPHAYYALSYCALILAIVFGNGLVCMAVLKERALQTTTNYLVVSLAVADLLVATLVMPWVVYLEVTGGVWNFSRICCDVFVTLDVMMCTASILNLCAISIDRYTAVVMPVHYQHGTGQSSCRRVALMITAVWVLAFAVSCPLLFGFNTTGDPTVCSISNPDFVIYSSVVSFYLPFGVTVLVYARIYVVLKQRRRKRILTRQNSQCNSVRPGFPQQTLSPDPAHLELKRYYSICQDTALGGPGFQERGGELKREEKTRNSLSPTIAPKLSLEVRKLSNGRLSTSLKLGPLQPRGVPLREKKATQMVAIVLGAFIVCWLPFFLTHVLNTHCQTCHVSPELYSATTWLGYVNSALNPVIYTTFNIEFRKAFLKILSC
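Cells expressing the human receptor were seeded at 1500 cells/well, incubated overnight at 37 degrees C in 5% CO2, then exposed to library compounds with dopamine controls for 90 minutes at 37 degrees C before luminescent detection.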
DT40 TDP1 CPT: growth inhibition of DT40 Tdp1-/-;hTDP1 cells with camptothecin (screen for TDP1 inhibitors). Potency, µM (highest dose often 46.2 µM), for the others: top-dose activity change, negative = growth inhibition, usual class: inhibitors. 12% of 420,000 active. chicken DT40 Tdp1-/-;hTDP1 cells + 20 nM CPT, ATP luminescence, 48 h. AID 686979; further: potency means the concentration at half of the fitted maximal effect; on the % scale 0 is the no-effect control and ±100 the full control effect; nearly all actives have a fitted effect of over 55% in size
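Cell growth measured by CellTiter-Glo luminescence after a minimum 48 h, 37 C compound exposure with 20 nM CPT in Tdp1-knockout DT40 cells stably expressing hTDP1, seeded 400/well; qHTS titration format.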
IL1B secr inh: blocks inflammasome-driven IL-1 beta release; AID 743279; 4.7% of 360,000 active; activity change, % at 57.5 µM; THP-1 LPS/ATP IL-1B secretion, AlphaLISA, 16 h; active compounds read low; in the data active means activity change below about -50%; inconclusive means mostly about -30% to -49%; further: on the % scale 0 is the no-effect control and ±100 the full control effect
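THP-1 cells pretreated 1 hr with compounds (up to 57.5 uM final), then stimulated with LPS (250 ng/mL final) plus ATP (1.25 mM final); secreted IL-1B measured by AlphaLISA after 16 hr, decreased signal indicating inhibition.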
DRD3 agonist: agonists of human D3 dopamine receptor | P35462 | D3R DiscoveRx beta-arrestin cells, luminescence, 90 min | max activation, % | 0.58% of 410,000 active; in the data active means max activation above about 30%; further: 0% is about no effect
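Agonist-mode cell screen: cells plated at 1500/well and incubated overnight at 37 °C, then exposed to library compounds for 90 min at 37 °C. Detection reagent was added for 30–60 min at room temperature, and luminescence was read.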
DT40 TDP1 no CPT: qHTS for Inhibitors of human tyrosyl-DNA phosphodiesterase 1 (TDP1): qHTS in cells in absence of CPT | Potency, µM (titrated, usually from 46.2 µM), without a hit: at the highest dose activity change, negative = growth inhibition, actives largely listed as inhibitors | 15% of 420,000 active | AID 686978, 2013 | DT40 Tdp1-/- hTDP1 cells, no CPT, ATP luminescence, 48 h; further: potency means the concentration at half of the fitted maximal effect; on the % scale 0 is the no-effect control and ±100 the full control effect; nearly all actives have a fitted effect of over 55% in size
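Chicken DT40 Tdp1-/- cells complemented with human TDP1, screened without camptothecin (DMSO vehicle only), 400 cells/well. Compounds pin-transferred, cells incubated at 37 °C for at least 48 hr. Growth read as ATP-dependent luminescence (CellTiter-Glo, 30 min at RT).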
ClpP mod: qHTS Assay for Activators of ClpP. ATP-dependent Clp protease proteolytic subunit (Bacillus subtilis (strain 168)), P80244. purified B. subtilis ClpP, FRET peptide cleavage, 20 min. Potency, µM (titrated, usually from 57.5 µM), without a hit: at the highest dose activity change, negative = active. 1.9% of 340,000 active; active means well fitted falling curve with a large enough effect; inconclusive means small, poorly fitted or top-dose-only effect; inactive means no such curve, though single readings can be large or run the other way; further: potency means the concentration at half of the fitted maximal effect; the source files actives as falling curves though it sought activators and does not explain the sign; nearly all actives have a fitted effect of over 65% in size
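Buffer: 100 mM Tris/HCl pH8, 100 mM KCl, 0.05% low protease BSA, 2.5% glycerol, 0.01% Tween-20. ClpP 10 microg/mL final; 20 min RT; delta FRET normalized to ADEP and DMSO controls.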
* = called active by the depositor; u = inconclusive; x = no result given. Only some compounds are listed: those with a hit (about 21% of all), similar ones and a draw of the others. Unless noted, the call rests on the fitted dose curve; in most records, active means well fitted inhibition curve with a large enough effect; inconclusive means small, poorly fitted or top-dose-only effect; inactive means flat fitted curve, though single readings scatter.

SMILES | DRD3 antagonist | DT40 TDP1 CPT | IL1B secr inh | DRD3 agonist | DT40 TDP1 no CPT | ClpP mod
COc1ccc(CCNC(=O)CN(c2ccc(C)cc2)S(=O)(=O)c2ccc(OC)cc2)cc1 | x | u | x | 7 | 23µM* | 4%
CCC(=O)N(CC(=O)Nc1sc(C)c(C)c1C(N)=O)C1CCCC1 | 12 | 23µM* | 17 | 2 | 13µM* | x
CCc1cc(C(=O)Nc2cc(S(=O)(=O)N(CC)CC)ccc2N2CCN(C)CC2)sc1C | -2 | -2% | -2 | -5 | -22% | x
O=[N+]([O-])c1cnn(-c2nc(-c3cccs3)cc(C(F)(F)F)n2)c1 | 23 | 5% | 49 | 7 | -23% | x
CCCN(C(=O)c1cc2c(s1)-c1c(C)cccc1OC2)c1ccc(OCC)cc1 | x | 5.2µM* | x | 5 | 5.2µM* | -3%
O=C(CC1C(=O)NCCN1Cc1cccc(F)c1)NCCCOc1cccnc1 (stereo unspecified) | -4 | u | -5 | 1 | u | -5%
Cc1nc(-n2nc(C)c(CCC(C)C)c2C)sc1C(=O)Nc1ccc(Cl)cc1 | x | u | x | 11 | u | -4%
O=C(Nc1cccc(Cl)c1)OCCOC(=O)Nc1cccc(Cl)c1 | -5 | u | u | 4 | 21µM* | x
CCOC(=O)c1cc(C#N)c(SC)nc1-c1ccccc1 | -6 | u | -9 | 0 | u | -7%
CCOC(=O)Nc1ccc2nc(-c3cscn3)[nH]c2c1 | 4 | 6.5µM* | 5 | -1 | 5.8µM* | 5%
CCOC(=O)c1ccc2c(c1)nc(SCC(=O)N1CCOCC1)n2CC | 1 | 12% | -11 | -5 | -20% | x
COCCn1c(=NC(=O)c2cc(-c3cccs3)nc3ccccc23)sc2cc(S(N)(=O)=O)ccc21 | 32 | u | u | 11 | u | 1%
Cc1cccc(NC(=S)/N=C(\N)Nc2nc(C)c3cc(C)ccc3n2)c1 | -19 | 21µM* | u | -21 | 23µM* | -17%
CC(C)C[C@@H](CN1CCCC1CN1C(=S)NC[C@@H]1Cc1ccc(O)cc1)N1C[C@H](Cc2ccccc2)N(CC2CCCCC2)C1=S (stereo partly specified) | -5 | u | -22 | 29 | u | -2%
Cc1ccc(S(=O)(=O)N2CCC(=O)N([C@H](COCc3ccc(C(F)(F)F)cc3)Cc3ccccc3)CC2)cc1 | 5 | u | 0 | 5 | u | -1%
Cc1nc(N)sc1-c1csc(Nc2cccc(O)c2)n1 | -19 | u | -25 | -4 | u | -1%
CCOC(=O)CNC(=O)CSc1nc2c(C)cccc2cc1CC | 4 | u | -98* | -8 | u | x
CC(C)N(Cc1ccccc1)C(=O)COC(=O)C1CCN(c2ccc(C(F)(F)F)cn2)CC1 | 1 | 16µM* | 6 | -17 | 18µM* | -24%
COc1ccc(Nc2nc(-c3sc(C)nc3C)cs2)c(OC)c1 | 22 | 6.5µM* | -14 | 2 | 8.2µM* | -3%
Cc1ccccc1OCc1nc2ccccc2n1Cc1ccccc1Cl | x | u | x | -19 | 10µM* | -2%
Cn1c(=O)oc2cc(S(=O)(=O)N3CCC(C(=O)NCCc4ccccc4)CC3)ccc21 | -10 | u | 5 | -6 | 13% | 0%
CCCCN(C)CCCNC(=O)c1cn(CC)c2ccc(S(=O)(=O)N3CCc4ccccc4C3)cc2c1=O | 3 | 21µM* | -63* | -11 | 23µM* | -3%
O=C(NN=Cc1ccc(N2CCOCC2)s1)c1ccc([N+](=O)[O-])cc1 | -8 | u | u | -7 | 18µM* | 0%
Cc1cc(C)c(-c2cc(C(F)(F)F)no2)c(=O)[nH]1 | 4 | -1% | 0 | 25 | 3% | 18µM*
COc1ccc(Cl)cc1NC(=O)CSc1nc(-c2ccco2)cc(C(F)(F)F)n1 | x | 18µM* | x | 4 | 16µM* | -9%
CC(=O)N1CC=C2C(C#N)=C(N)C(C#N)(C#N)[C@H](c3ccoc3)[C@H]2C1 | 8 | -27% | 4 | -12 | -2% | -5%
COc1cccc(NC(=O)N2CCCC2C(=O)NC23CC4CC(CC(C4)C2)C3)c1 (stereo unspecified) | -13 | -13% | 20 | -22 | -19% | -1%
COc1ccc(NC(=O)C#Cc2ccccc2)cc1OC | u | 6.5µM* | -71* | -25 | u | x

High-throughput results deposited in PubChem BioAssay by National Center for Advancing Translational Sciences (NCATS).
